Screening results (PubChem)
PLK1 PBD block: PLK1 (human) polo-box domain binding inhibition; Potency, µM, without a hit: max response, negative = inhibition, most hits filed as inhibitors; AID 720504; Plk1 PBD binding of FITC phosphopeptide, fluorescence polarization; P53350; 360,000 tested, 2.8% active; note: series mostly up to about 57 µM; nearly all actives have a fitted effect of over 65% in size
GCN5L2 inh: blocks human GCN5L2 histone acetyltransferase; Q92830; GCN5L2 HAT assay, ThioGlo1 CoA-SH fluorescence; Potency, µM (titrated, usually from 58.9 µM), inactives show top-dose activity change, negative = inhibition, most hits filed as inhibitors; 390,000 tested, 0.21% active; AID 504327
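qHTS, 1536-well. 20nM enzyme, pH 7.5 HEPES/EDTA/Tween-20 buffer; 15 min compound preinc., RT. Start: 75uM H3(1-25), 70uM AcCoA, 50uM ThioGlo1. Read Ex340/Em540 at t=0 (autofluorescence flag) and t=20 min.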
TDP1 block: blocks human tyrosyl-DNA phosphodiesterase 1. Q9NUW8. recombinant TDP1, AlphaScreen DNA substrate cleavage. Potency, µM (series often up to 130 µM), for inactives: top-dose activity change, negative = inhibition, most hits filed as inhibitors. 350,000 tested, 0.28% active. AID 485290; note: nearly all actives have a fitted effect of over 40% in size
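Compounds were preincubated with Tdp1 (1 nM final) for 15 min at room temperature before substrate (15 nM final) started a 5 min reaction; beads (10 ug/ml final) were then added for 10 min before AlphaScreen detection.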
DT40 TDP1 no CPT: qHTS for Inhibitors of human tyrosyl-DNA phosphodiesterase 1 (TDP1): qHTS in cells in absence of CPT | DT40 Tdp1-/- hTDP1 cells, no CPT, ATP luminescence, 48 h | Potency, µM (titrated, usually from 46.2 µM), inactives show top-dose activity change, negative = growth inhibition, most hits filed as inhibitors | 420,000 tested, 15% active | AID 686978, 2013; note: nearly all actives have a fitted effect of over 55% in size
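Compound effects on proliferation are scored in DT40 Tdp1-/-;hTDP1 cells in the absence of CPT. ATP levels (CellTiter-Glo luminescence) are recorded after a ≥48 hr, 37 °C incubation.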
TDP1 cell CPT: DT40-hTDP1 cell growth loss with CPT; 420,000 tested, 12% active; chicken DT40 Tdp1-/-;hTDP1 cells + 20 nM CPT, ATP luminescence, 48 h; Potency, µM (doses to about 46.2 µM), for inactives: at the highest dose activity change, negative = growth inhibition, usual class: inhibitors; AID 686979; note: nearly all actives have a fitted effect of over 55% in size
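Cell growth measured by CellTiter-Glo luminescence after a minimum 48 h, 37 C compound exposure with 20 nM CPT in Tdp1-knockout DT40 cells stably expressing hTDP1, seeded 400/well; qHTS titration format.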
VDR inh: blocks the human vitamin D receptor. AID 504847. P11473. Potency, µM, for inactives: max response, negative = inhibition, most hits filed as inhibitors. VDR-SRC2-3 peptide fluorescence polarization, 2 h. 400,000 tested, 0.93% active
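Fluorescence polarization assay measuring small-molecule disruption of VDR binding to the coregulator peptide SRC2-3. Compounds were pin-transferred (23 nl) into the reagent mix and incubated 2 h at room temperature before reading.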
Active calls of the source: *; ? = inconclusive; / = not tested or not shown; [ ] = dose if it differs, or a comment. In the library only some 18% were active in any assay of this set; here they are far more common. Calls come from the whole dose curve; as a rule, active = well fitted curve in the direction sought with a large enough effect; inconclusive = small, poorly fitted or top-dose-only effect, or another doubt; inactive = no such curve, though single readings can be large; an effect the other way counts as inactive or inconclusive. % is set by controls: 0 for no effect and ±100 for the full control effect; potency is the fitted concentration of half-maximal effect.

SMILES	PLK1 PBD block	GCN5L2 inh	TDP1 block	DT40 TDP1 no CPT	TDP1 cell CPT	VDR inh
CCOC(=O)c1cc2ccccc2n1C1CCN(Cc2ccccc2)CC1	1%	/	/	16µM*	?	/
CC1(C)C(C=C(Cl)Cl)C1C(=O)OC(C#N)c1cccc(Oc2ccccc2)c1 (stereo not given)	/	1%	?	?	?	6%
O=C(Nc1ccc2nc(-c3cccs3)c(-c3cccs3)nc2c1)N1CCCCC1	/	/	-5%	11µM*	8.9µM*	32%
CCCCC/C=C\C/C=C\C/C=C\C/C=C\CCCC(=O)NC(C)C(=O)O (stereo not given)	/	/	4%	/	/	-13%
COc1ccc(-c2csc(NC(=O)COC(=O)Cc3ccccc3)n2)cc1OC	/	2%	0%	/	/	/
CC(=O)O[C@H]1C[C@@H](O[C@@H]2[C@H](C)O[C@H](O[C@@H]3[C@H](C)O[C@H](O[C@@H]4CC[C@@]5(C)[C@@H](CC[C@]6(C)[C@]5(C)C[C@H](O)[C@]5(C)[C@@H](C7=CC(=O)OC7)CC[C@@]56O)C4)C[C@@H]3O)C[C@@H]2O)O[C@@H](C)[C@H]1O[C@H]1O[C@@H](CO)[C@@H](O)[C@@H](O)[C@@H]1O	/	4%[21.4 µM]	3%[21 µM]	/	/	4%
Cn1c(=O)c2c(-c3ccccc3)n3c(c2n(C)c1=O)C(c1cc(Cl)ccc1O)Nc1ccccc1-3 (stereo not given)	/	-14%	6%	15µM*	9.2µM*	18%
CCCCCCCCc1[se]c2ccccc2c1[Se]c1ccccc1	/	-19%	6%	/	/	1%
CCOc1ccc(C2c3c(-c4ccccc4O)n[nH]c3C(=O)N2Cc2ccncc2)cc1 (stereo not given)	/	1%	9%	5.2µM*	7.3µM*	19%
CC(=O)[C@@H]1CC[C@H]2[C@H]3CC[C@H]4C[C@@H](O)CC[C@]4(C)[C@@H]3C(=O)C[C@@]12C	/	7%[21.4 µM]	9%[21 µM]	/	/	8%
CCc1ccc(CNC(=O)C2CCN(C(=O)c3ccc(-n4c(C)cc5ccccc54)s3)CC2)cc1	/	-15%	-5%	18µM*	10µM*	-2%
NC(N)=N/N=C/c1ccc(N(c2ccccc2)c2ccccc2)cc1	-4%	0%	/	18µM*	16µM*	-7%
CC(CC(C)(C)N1CC1)=NNC(=O)Nc1cccc2ccccc12	-3%	/	/	2.9µM*	3.7µM*	6%
CC(c1ccccc1)n1cncc1C(=O)O (stereo not given)	1%	1%	22µM*	0%	-5%	-5%
COc1ccc(NP(=O)(Oc2ccccc2OC)Oc2ccccc2OC)cc1	-6%	-5%	10%	16µM*	?	-13%
CC1CCN(C(=O)CCl)CC1	-12%	0%	2%	16µM*	?	-9%
CCOc1ccccc1CN(CCc1ccc2c(c1)OCO2)Cc1ccc(CC)cc1	/	-10%	/	?	?	-16%
CCC#N	/	/	12%	/	/	/
CCCOc1ccccc1OCC(=O)N1CCN(CC(=O)N2CCOCC2)CC1	-17%	/	/	-27%	-3%	/
Clc1cc(Cl)c(Cl)c(Cl)c1	/	/	1%	/	/	/
COc1cccc(-c2nc3c(C#N)c[nH]n3c2NC2CCCCC2)c1OC	/	1%	3%	21µM*	?	5%
Cc1ccc(-n2c(/C=C/c3ccccc3)nc3ccccc3c2=O)cc1Cl	/	-6%	5%	23µM*	?	17%
Cc1ccc2c(c1)[C@H]1[C@H](CO2)[C@H](c2ccccc2)[C@]2(C)C(=O)N(CC3CCCO3)CC(=O)N12 (stereo not given in full)	3%	-4%	1%	?	3%	0%
